Source: the supplement of paper PMC13380429

Test system: Vero E6 infected with SARS-CoV-2
Assay: inhibition of SARS-CoV-2 cytopathic effect; higher = more antiviral protection, active = above 15
Conditions: 48 h

Measured: inhibition of SARS-CoV-2 cytopathic effect

Cc1ccc(C[N+](C)(C)C)o1 [5-methylfurmethiodide]
inactive: 1 nM -1.33% | 8.33 nM -0.75% | 100 nM -0.64% | 833.33 nM -0.84% | 10000 nM 0.7%

N#Cc1c(-c2ccccc2)cc(-c2cc(Br)ccc2O)[nH]c1=O
inactive: 1 nM 0.98% | 8.33 nM 2.69% | 100 nM 3% | 833.33 nM 2.87% | 10000 nM 3.55%

CCCc1nn(C)c2c(=O)[nH]c(-c3cc(S(=O)(=O)N4CCN(C)CC4)ccc3OCC)nc12 [sildenafil]
inactive: 1 nM 2.67% | 8.33 nM 2.01% | 100 nM 0.47% | 833.33 nM 2.04% | 10000 nM -2.29%

C[C@@H]1[C@H](O)[C@@H](C)/C=C/C=C/C=C/C=C/C=C/C=C/C=C/[C@H](O[C@@H]2O[C@H](C)[C@@H](O)[C@H](N)[C@@H]2O)C[C@@H]2O[C@](O)(C[C@@H](O)C[C@@H](O)[C@H](O)CC[C@@H](O)C[C@@H](O)CC(=O)O[C@H]1C)C[C@H](O)[C@H]2C(=O)O [amphotericin-b]
inactive: 1 nM -1.34% | 8.33 nM 0.44% | 100 nM -1.99% | 833.33 nM -0.45% | 10000 nM 3.31%

Nc1ncnc2c1c(-c1ccc(Oc3ccccc3)cc1)nn2C1CCCC1
inactive: 1 nM 3.63% | 8.33 nM 1.32% | 100 nM 0.15% | 833.33 nM -0.21% | 10000 nM -13.6%

Nc1nc(N)nc(-c2cc(Cl)ccc2Cl)n1 [irsogladine]
inactive: 1 nM 2.68% | 8.33 nM 1.38% | 100 nM 0.04% | 833.33 nM 1.79% | 10000 nM -0.24%

COC[C@@H](NC(C)=O)C(=O)NCc1ccccc1 [Lacosamide]
inactive: 1 nM -11.7% | 8.33 nM -10.6% | 100 nM -8.79% | 833.33 nM -10.4% | 10000 nM -12.7%

CC1(c2ccccc2)OC(C(=O)O)=CC1=O (stereo not given) [acifran]
inactive: 1 nM 0.88% | 8.33 nM 4.17% | 100 nM 2.12% | 833.33 nM -3.24% | 10000 nM 2.64%

N[C@@H](CC(=O)Nc1ccc(Oc2cc(F)c(F)cc2Br)cc1)C(=O)O
inactive: 1 nM -3.45% | 8.33 nM -0.99% | 100 nM -1.17% | 833.33 nM -3.56% | 10000 nM 6.38%

OC[C@@H](O)[C@H]1O[C@@H]2O[C@H](C(Cl)(Cl)Cl)O[C@@H]2[C@H]1O [chloralose]
inactive: 1 nM 1.75% | 8.33 nM 3.01% | 100 nM 2.94% | 833.33 nM -0.88% | 10000 nM -0.85%

O=C(Nc1nc2ccc(NC(=O)C34CC5CC(CC(C5)C3)C4)cc2s1)c1ccccc1
inactive: 1 nM 1.55% | 8.33 nM 3.1% | 100 nM 0.95% | 833.33 nM 2.14% | 10000 nM -6.77%

CCCN1CCN(c2ccc(C(=O)NC3(C(=O)NCC#N)CCCCC3)cc2)CC1 [balicatib]
inactive: 1 nM 3.8% | 8.33 nM 0.96% | 100 nM -1.9% | 833.33 nM 0.29% | 10000 nM 10.8%

CC(C)(C)NCC(O)c1cc(Cl)c(N)c(Cl)c1 (stereo not given) [clenbuterol]
inactive: 1 nM -0.45% | 8.33 nM -0.13% | 100 nM 1.96% | 833.33 nM -0.35% | 10000 nM -2.77%

CC(C)NC(=N)NC(=N)Nc1ccc(Cl)cc1 [proguanil]
inactive: 1 nM -0.7% | 8.33 nM 0.28% | 100 nM -0.95% | 833.33 nM -1.01% | 10000 nM -5.67%

CC(C)N(CCC(=O)c1ccc2ccccc2c1)Cc1ccccc1
inactive: 1 nM 0.32% | 8.33 nM -1.41% | 100 nM 1.13% | 833.33 nM 3.16% | 10000 nM 3.92%

COc1ccc(-c2nc(-c3ccc(-c4cccc(Cl)c4)o3)[nH]c2-c2ccc(OC)cc2)cc1 [neurodazine]
inactive: 1 nM 0.83% | 8.33 nM -0.31% | 100 nM 4.87% | 833.33 nM 5.51% | 10000 nM 1.25%

COc1cc(N2CCN(C)CC2)ccc1Nc1nccc(-c2cn(C)c3cnccc23)n1
inactive: 1 nM 0.14% | 8.33 nM -0.24% | 100 nM 2.63% | 833.33 nM -0.7%
active: 10000 nM 40.7%

COc1cc(C[C@H]2c3cc(OC)c(OC)cc3CCN2C)c(Oc2cc3c(cc2OC)-c2c(OC)c(OC)cc4c2[C@H](C3)N(C)CC4)cc1OC [thaliblastine]
inactive: 1 nM 1.34% | 8.33 nM 1.21% | 100 nM -0.77% | 833.33 nM 3.94%
active: 10000 nM 45.5%
